According to PubChem BioAssay (NCI):
Compounds without any hit were thinned out: in the full panel of roughly 83,000, 20% have a hit.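 Method: cells in 96-well plates; compound added at one concentration; 48 h incubation; percent growth measured; values under 10 scored active.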 Activity calls are given as the source filed them.

Tested on: CCRF-CEM leukemia
Test: NCI-60 one-dose screen, 48 h (100 = growth as untreated, 0 = no growth, -100 = all killed)
Conditions: 10 µM unless noted
Protocol: Growth inhibition of the CCRF-CEM human tumor cell line is measured as a screen for anti-cancer activity. Cells are grown in 96 well plates and exposed to the test compound for 48 hours. Compounds are tested at a single concentration, which is 10^-5 M for most compounds. The reported endpoint is percent growth (GI% or GIPRCNT), where numbers from 0 - 100% represent growth inhibition, and numbers from -100% - 0 represent cell death. For example, a value of 40 represents 60% growth inhibition. A value of 0 means no net growth occurred over the course of the experiment. A value of -40 indicates 40% of cells at the beginning of the experiment died by the end of the experiment. A value of -100 means all cells are dead at the end of the experiment.
NCI-60 Human Tumor Cell Lines Screen was performed using the standard one-dose NCI protocol, which is described in more detail at https://dtp.cancer.gov/discovery_development/nci-60/default.htm.
Compounds with GIPRCNT values below 10 were considered active. Activity score was based on GIPRCNT using the following formula: […]
Score is 0 for GIPRCNT values of 100 or above, 50 for GIPRCNT values of 0, and 100 for GIPRCNT values of -100.

**Q.** With `C=C1CC[C@@H]2[C@](C)(COC(C)=O)[C@H](OC(C)=O)CC[C@@]2(C)[C@@H]1CC(Nc1ccc(S(=O)(=O)Nc2cc(C)on2)cc1)C1=CCOC1=O` (stereo not given in full) as the compound, how does the growth read?
**A.** The growth was -19.1% (active).

**Q.** Which growth does the source give for `CCOC(=O)C1=C(COCCN)NC(C)=C(C(=O)OC)C1c1ccccc1Cl` (stereo not given) here?
**A.** The growth was 66.2% (inactive).

**Q.** Which growth does the source give for `CN(C)c1ccc2[nH]c3c(C(N)=O)cc(=O)c(=O)c=3oc2c1` here?
**A.** Its growth is 11.9% (inactive).

**Q.** How did the growth turn out when `CCCn1cnc2c1c(=O)n(CCCCC(C)=O)c(=O)n2C` was run?
**A.** Its growth is 109% (inactive).

**Q.** Which growth does the source give for `Cc1ccc2c(c1)O/C(=C\c1ccc([N+](=O)[O-])o1)C2=O` here?
**A.** The growth was -32.4% (active).

**Q.** Which growth does the source give for `COc1cc(/C=C/c2nnc(-c3cc(-c4ccccc4)n[nH]3)o2)cc(OC)c1OC` here?
**A.** The growth was 75.9% (inactive).

**Q.** For `O=C(C(=O)N1CCCCC1)c1ccc(OC2OC(CO)C(O)C(O)C2O)cc1` (stereo not given), which growth is on record?
**A.** The growth was 97.7% (inactive).

**Q.** Which growth does the source give for `C/C(=N\N1CC(=O)NC1=O)c1ccc([N+](=O)[O-])o1` here?
**A.** Its growth is 106% (inactive).

**Q.** How did the growth turn out when `COc1ccc(C2=NN(C(C)=O)C(c3cc(OC)c(OC)c(OC)c3)C2)cc1` (stereo not given) was run?
**A.** The growth was 75.5% (inactive).

**Q.** For `Cc1ccc([N+](=O)[O-])cc1NC(=O)Nc1cccc(F)c1`, which growth is on record?
**A.** Its growth is 54.4% (inactive).

**Q.** For `CCOc1ccccc1C(=O)OCC(=O)Nc1cccc(S(=O)(=O)N(C)C)c1`, which growth is on record?
**A.** The growth was 169% (inactive).

**Q.** For `COc1cc2c(c(OC)c1OC)-c1ccc(NN(C(=O)c3ccccc3)C(=O)c3ccccc3)c(=O)cc1[C@@H](NC(C)=O)CC2` (tested in a mixture with another compound), which growth is on record?
**A.** Its growth is 41.9% (inactive).

**Q.** `O=C1/C(=C/c2ccc([N+](=O)[O-])o2)Oc2ccc(Cl)cc21` was tested. Which growth did it give?
**A.** The growth was -23.4% (active).

**Q.** Which growth does the source give for `O=C1/C(=C/c2ccc([N+](=O)[O-])o2)Oc2ccc(Br)cc21` here?
**A.** The growth was 66.2% (inactive).

**Q.** For `CC(O)c1nc2c(c(=O)n(C)c(=O)n2C)n1C` (stereo not given), which growth is on record?
**A.** Its growth is 96.3% (inactive).

**Q.** For `CC[C@H](C)C(=O)O[C@H]1C[C@@H](C)C=C2C=C[C@H](C)[C@H](CC[C@@H]3C[C@@H](O)CC(=O)O3)[C@H]21`, which growth is on record?
**A.** Its growth is 72.9% (inactive).

**Q.** Which growth does the source give for `COc1ccc(-c2nnc(COc3ccc(NC(=O)Nc4cc(C(F)(F)F)cc(C(F)(F)F)c4)cc3F)o2)cc1` here?
**A.** Its growth is 16.2% (inactive).

**Q.** For `CC(=O)Oc1ccc(C23c4ccccc4C2(OC(C)=O)c2cc(OC(C)=O)ccc23)cc1` (stereo not given), which growth is on record?
**A.** The growth was 41.8% (inactive).

**Q.** For `Cc1nc2c(O)cccc2cc1CO`, which growth is on record?
**A.** Its growth is 107% (inactive).

**Q.** With `CCCCn1c(Cc2ccc(Cl)cc2)nc2cc(OC)c(OC)cc2c1=O` as the compound, how does the growth read?
**A.** The growth was -68.8% (active).

**Q.** For `CC(C)COCC(CN(Cc1ccccc1)c1ccccc1)N1CCCC1` (stereo not given), which growth is on record?
**A.** Its growth is 41.7% (inactive).

**Q.** Which growth does the source give for `CC1=CSC2=NCCN12` here?
**A.** The growth was 93.6% (inactive).

**Q.** How did the growth turn out when `COc1ccc2c(c1)nc(N)c1c3cc(C)c(C)cc3cn21` was run?
**A.** Its growth is 70.9% (inactive).

**Q.** For `Cc1cc(NC(=O)Nc2cc(Cl)ccc2C)no1`, which growth is on record?
**A.** The growth was 109% (inactive).

**Q.** For `Cc1cc(NC(=O)Nc2cccc3ccccc23)no1`, which growth is on record?
**A.** The growth was 107% (inactive).

**Q.** How did the growth turn out when `CCN1C(=O)c2ccc3c4c(ccc(c24)C1=O)C(=O)N(CCCNCc1ccccc1OC)C3=O` was run?
**A.** Its growth is -42.3% (active).

**Q.** With `N=c1ccn2c(n1)O[C@@H]1[C@@H](O)[C@H](CO)O[C@@H]12` as the compound, how does the growth read?
**A.** Its growth is 31.5% (inactive).

**Q.** Which growth does the source give for `CC(NC(=O)C(C)Oc1ccc(Cl)cc1Cl)C(=O)O` (stereo not given) here?
**A.** The growth was -9.97% (active).

**Q.** With `c1csc([C@@H]2C[C@@H]3Cc4ccc5ccccc5c4N2O3)c1` as the compound, how does the growth read?
**A.** The growth was 75.8% (inactive).

**Q.** For `O=C(Nc1cccc2ccccc12)c1cc2c(cc1Br)OCO2`, which growth is on record?
**A.** The growth was 94.7% (inactive).

**Q.** Which growth does the source give for `c1cnc2ccc3ncccc3c2c1` here?
**A.** Its growth is 98.9% (inactive).

**Q.** `C[N+]1(CCc2ccccc2)CCC(CCC2CC[N+](C)(CCc3ccccc3)CC2)CC1` (stereo not given) was tested. Which growth did it give?
**A.** Its growth is 127% (inactive).

**Q.** With `COc1ccc(OC)c2c1[nH]c(=O)c1c3ccccc3cn21` as the compound, how does the growth read?
**A.** Its growth is -48.7% (active).

**Q.** With `OC(Cc1cccnc1)c1ccccc1` (stereo not given) as the compound, how does the growth read?
**A.** The growth was 80.2% (inactive).

**Q.** Which growth does the source give for `CCCCOc1ccc(C(C)(C)c2ccc(OCCCC)cc2)cc1` here?
**A.** Its growth is 97.7% (inactive).

**Q.** Which growth does the source give for `Nc1c2ccccc2nc2ccccc12` (tested in a mixture with another compound) here?
**A.** The growth was 26.2% (inactive).

**Q.** With `O=C1OCC/C1=C\OCCCO/C=C1\CCOC1=O` as the compound, how does the growth read?
**A.** Its growth is 107% (inactive).

**Q.** For `COc1cc2c(cc1OCCCCCn1c(-c3ccc(OCc4ccccc4)cc3)nc3cc(N4CCOCC4)ccc31)N=C[C@@H]1CCCN1C2=O`, which growth is on record?
**A.** Its growth is 8.03% (active).

**Q.** How did the growth turn out when `COC(=O)C[C@@H]1CC=CC(=O)/C1=C(O)/C=C/c1ccccc1` was run?
**A.** Its growth is 10.8% (inactive).

**Q.** Which growth does the source give for `O=C(Nc1cccc(-n2cc(-c3ccncc3)c(-c3ccc(O)c(Cl)c3)n2)c1)Nc1ccc(Cl)c(C(F)(F)F)c1` here?
**A.** Its growth is 1.32% (active).
